TRPM1 prom inh – MITF TRPM1 promoter inhibition in SK-MEL-5 cells; inhibition, % at 12.5 µM; 330,000 compounds, 0.83% hits; SK-MEL-5 TRPM1 promoter luciferase, 24 h; AID 488899;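 active = mean inhibition across replicates of 60% or more, whatever share of single replicates reaches that level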
KKLEB cytotox – reduces viability of KKLEB cystic fibrosis airway cells | KKLEB CF airway cells viability, ATPlite luminescence, overnight; hits give low values; cells stimulated with P. aeruginosa culture filtrate | activity change (cytotoxicity), % at 5 µM | 360,000 compounds, 0.36% hits;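 active = corrected activity change at or below -50% at 5 µM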
HIF-2a block – blocks HIF-2a reporter activity. inhibition, % at 18.8 µM. 360,000 compounds, 0.72% hits. AID 624352. 786-0 RCC cells HIF-2a reporter, luciferase luminescence, overnight;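 active = inhibition of the luminescence signal of 40% or more relative to plate controls, in a single-dose primary screen at 18.75 µM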
ABHD5 PLIN5 PPI – ABHD5-PLIN5 protein interaction inhibition; Split G. princeps luciferase complementation, luminescence, 4 h; inhibition, % at 4 µM; 360,000 compounds, 0.78% hits; AID 602281;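 active = inhibition above the mean inhibition across every tested compound plus 3 SD, cut at about 22% in these data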;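 note: 0% = DMSO only wells and the 100% control is not disclosed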
Peg3 promoter – Peg3 promoter activity inhibition; AID 588405; HeLa PEG-Prom luciferase reporter, luminescence, overnight; 360,000 compounds, 1.7% hits; inhibition, % at 20 µM;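 active = inhibition of at least 50% at 20 µM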
CF NFkB inh – blocks PAF-induced NF-kB reporter in cystic fibrosis cells; KKLEB NF-kB-GFP reporter, GFP fluorescence overnight; inhibition, % at 5 µM; 360,000 compounds, 0.86% hits;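 active = at least 50% inhibition at 5 µM, scaled per plate between neutral and stimulator controls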;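 note: PAF is a Pseudomonas aeruginosa culture filtrate used as stimulus; plate controls were PAF-stimulated DMSO wells for no effect and unstimulated DMSO wells for full effect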
Starred values were filed as active, the others as inactive; · = not tested or not shown. An excerpt weighted towards active compounds, which were near 3.1% of everything screened.

SMILES	TRPM1 prom inh	KKLEB cytotox	HIF-2a block	ABHD5 PLIN5 PPI	Peg3 promoter	CF NFkB inh
O=C1NC2C(=CC(O)C(O)C2O)c2cc3c(cc21)OCO3 (configuration not stated)	67*	-7	35	4	98*	78*
COc1ccc(-c2nn(CCC#N)cc2C(=O)NCc2ccccc2)cc1[N+](=O)[O-]	-7	-8	5	-7	1	1
Cn1ncnc2c(=O)n(C)c(=O)nc1-2	103*	-97*	82*	-29	105*	102*
Cc1cccc(-n2c(/C=C/c3ccc([N+](=O)[O-])o3)nc3ccccc3c2=O)c1	86*	12	20	2	86*	-6
CCc1ccc(N2C(=O)NC(=O)/C(=C\C=C\c3ccco3)C2=O)cc1	102*	4	24	22*	91*	45
CCN(CC)C(=O)c1ccc2c(c1)C1C(Cl)C(Sc3ccccc3[N+](=O)[O-])CC1C(C(=O)O)N2 (configuration not stated)	12	6	20	23*	15	4
O=C1NC(=O)N(c2ccccc2)C(=O)/C1=C\C=C\c1ccccc1	74*	18	82*	21	61*	35
CCc1ccc(CNCCc2ccc(F)cc2)cc1	3	-3	13	3	-2	-12
CCCCCc1nc2c(c(=O)c3ccccc3n2C)c(=O)n1C1CCCCCC1	8	-23	-3	-1	72*	44
Cc1cc(C(=O)OCC(=O)Nc2ccccc2F)c(C)n1C1CC1	-79	0	-203	-11	-240	15
COC(=O)C1=C(c2ccc(F)cc2OCc2ccccc2)C[C@@H]2CC[C@H]1N2C(=O)NCc1ccc2c(c1)OCO2	-11	-20	11	2	20	16
O=C1NCN(c2ccccc2)C12CCN(C(c1ccccc1)c1nnnn1-c1ccc3c(c1)OCCO3)CC2 (configuration not stated)	·	-10	-12	10	25	-16
CCN(CC)S(=O)(=O)c1ccc(C(=O)NC2CN3CCC2CC3)cc1 (configuration not stated)	-18	2	4	-1	0	12
Cc1c2ccncc2c(C)c2c1[nH]c1ccccc12	89*	10	-9	10	102*	83*
Cc1cc(C)c(N=Cc2c(O)[nH]c(=O)[nH]c2=O)c(C)c1	32	-14	8	2	51*	14
COc1cccc(C(c2nnnn2C2CCCC2)N2CCC3(CC2)C(=O)NCN3c2ccccc2)c1OC (configuration not stated)	·	1	6	3	15	-15
Cc1cc2c(C(C)C)c(O)c(O)c(C=O)c2c(O)c1-c1c(C)cc2c(C(C)C)c(O)c(O)c(C=O)c2c1O	·	-53*	89*	7	94*	62*
CC/C(=N\N1CCCCCC1)c1c(O)n(-c2ccccc2C)c(=O)[nH]c1=O	-1	3	15	-4	-1	15
O=C(O)c1ccc(N=Cc2c(O)[nH]c(=O)[nH]c2=O)cc1	-7	16	15	2	1	-20
NC(=O)c1ccc(N)nc1	16	-91*	3	-7	8	78*
COc1cccc(C(c2nnnn2Cc2ccccc2)N2CCC(n3c(=O)[nH]c4ccccc43)CC2)c1OC (configuration not stated)	·	-75*	-7	11	73*	87*
Fc1cccc(-c2ccc3c(c2)CN(C(=S)NCCc2ccccc2)Cc2cnnn2-3)c1	·	-25	-1	-7	24	16
CCCCN1C(=O)/C(=C/C=C/c2ccco2)C(=O)NC1=S	3	-8	16	-5	5	14
CC(C)Oc1cccnc1N(C)C1CCN(Cc2ccccc2)CC1	-5	-9	12	-2	1	3
Cc1cc(C)cc(N2C(=O)NC(=O)/C(=C\C=C\c3ccco3)C2=O)c1	94*	-29	40*	23*	67*	47
Clc1cccc(N2CCNCC2)c1Cl	-1	-67*	21	5	-1	-2
CCOc1ccc(N2C(=O)/C(=C/c3ccco3)C(=O)NC2=S)cc1	7	3	21	-3	31	-7

Screens as filed in PubChem.
